Experimental data from PubChem BioAssay (NCI).
This is part of a sample that, as a whole, favours compounds with a hit. Of some 83,000 tested, about 20% had one in any assay.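 Negative percent growth values reflect cell death: -40 means 40% of the cells present at the start died, and -100 means all died.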 Activity calls are given as the source filed them. Rule for the calls: active = growth percent below 10; inactive = the rest.

system: NCI/ADR-RES ovarian; test: NCI-60 one-dose screen, 48 h (100 = growth as untreated, 0 = no growth, -100 = all killed); conditions: 10 µM unless noted

SMILES	growth
Cc1ccc(C(=O)Nc2ccc(-n3ccnc3)c(C(F)(F)F)c2)cc1C#Cc1cnc2cccnn12	24.7% (inactive)
N/C(=N\c1nc2ccccc2s1)NC(=O)Nc1ccccc1F	-14.8% (active)
Cc1nc2sccn2c1-c1nnc(SCC(C)C)o1	79% (inactive)
O=[N+]([O-])c1cccc(-c2nnc3c(/C=C/c4ccc(F)cc4)nc4ccccc4n23)c1	87.4% (inactive)
C=CC(=O)N1CCN(c2ccc3nc4c(nc3c2C(F)(F)F)C(=O)c2ncccc2C4=O)CC1	47.5% (inactive)
CN1CCN(CCS(=O)(=O)Nc2cc(-c3ccc4ncnc(Nc5ccc(F)c(Cl)c5)c4c3)cnc2Cl)CC1	78.4% (inactive)
COc1ccc(N=Nc2c(N)nn3c(-c4ccc(F)cc4)ccnc23)cc1	74.3% (inactive)
O=C(N/N=C/c1c[nH]c2ccccc12)Nc1ccc(F)c(Cl)c1	9.47% (active)
N#CCc1nnc(NC(=O)c2ccc(-n3c(=O)[nH]c4ccccc4c3=O)cc2)s1	104% (inactive)
CCOc1ccc(-c2cc(-c3cc(C(C)C)c(O)cc3C)nn2-c2ccc(S(N)(=O)=O)cc2)cc1	4.14% (active)
CN1CCN(c2ccc3c4c(cccc24)C(=O)N(c2cccc(-c4nn(-c5ccccc5)cc4-c4nc5ccccc5s4)c2)C3=O)CC1	95.2% (inactive)
O=C(Cn1c(-c2ccccc2)nc2ccccc21)N=Nc1c(O)[nH]c2ccc(Cl)cc12	-43.2% (active)
CCc1ccc(SC2c3cc(OC)ccc3Oc3nc(N)c(C#N)c(N)c32)cc1 (stereo unspecified)	0.784% (active)
CN(C)C(=O)c1cc(-c2ccc3ncnc(N4CCc5cc(F)c(Cl)cc54)c3c2)cnc1N	-12.5% (active)
CN1C(=O)C2(C(C#N)=C(c3ccc(Cl)cc3)Nc3c2c(-c2ccccc2)nn3-c2ccccc2)c2ccccc21 (stereo unspecified)	78.8% (inactive)
Cc1ccc2c(c1)/C(=C/C(=O)c1cc3ccccc3oc1=O)C(=O)N2	65.9% (inactive)
N#CC1=C(c2cccs2)Nc2c(c(-c3ccccc3)nn2-c2ccccc2)C12C(=O)Nc1ccc(Cl)cc12 (stereo unspecified)	33% (inactive)
O=C(NC(=S)N1CCN(c2ncnc3c2cnn3-c2ccccc2)CC1)c1ccc(Br)cc1	53.9% (inactive)
Nc1nnc(-c2cncc(Br)c2)c(-c2c[nH]c3ccc(Cl)cc23)n1	63.5% (inactive)

SMILES	growth
COc1ccc(C2=NN(C(=O)[C@H]3[C@@H](c4ccco4)c4sc(=O)[nH]c4S[C@@H]3C)C(c3ccc4ccccc4c3)C2)cc1 (stereo partly specified)	26.7% (inactive)
CCOc1ccc2[nH]c(=O)c(C(c3nnnn3CC3CCCO3)N3CCN(Cc4ccccc4)CC3)cc2c1 (stereo unspecified)	90.1% (inactive)
FC(F)(F)c1cc2c(Cl)ncnc2n1CCC1CCOCC1	69% (inactive)
COc1cc(/C=C/C(=O)c2cnn(-c3cc(=O)[nH]c4ccc(C)cc34)c2C)cc(OC)c1OC	-11.1% (active)
O=C(N/N=C/c1c[nH]c2ccccc12)Nc1ccccc1Cl	-9.92% (active)
Nc1nn2c(-c3cc4ccccc4oc3=O)ccnc2c1N=Nc1ccccc1	47.2% (inactive)
Cc1ccc(C(=O)Nc2cc(-c3ccncc3)cc(C(F)(F)F)c2)cc1C#Cc1cnc2cccnn12	50.2% (inactive)
COc1ccc(C(=O)/C=C/c2ccc3c(c2)OCCO3)cc1S(N)(=O)=O	53.1% (inactive)
FC(F)(F)c1cc2c(Cl)ncnc2n1CCN1CCCCC1	79% (inactive)
COc1ccc2[nH]cc(-c3cc4nc(-c5cn(C)c6ncccc56)cc(N)n4n3)c2c1	-15.6% (active)
Nc1nc(-c2ccccc2)c(N=Nc2ccc(Cl)cc2Cl)s1	-57% (active)
COc1ccc(NC(=O)Cn2c(/C=C/c3ccc([N+](=O)[O-])cc3)nc3ccccc3c2=O)cc1	39% (inactive)
C[C@@H]1[C@H]2C[C@@H](C[C@H]1NCc1nc3ccccc3n1C1CCCCCC1)C2(C)C	25.9% (inactive)
COc1ccc(NC(=O)Cn2c(/C=C/c3cccc(Br)c3)nc3ccccc3c2=O)cc1	31.2% (inactive)
Cc1ccc(-c2cc(C(=O)N=Nc3c(O)[nH]c4ccc(F)cc34)c3ccccc3n2)cc1	3.61% (active)
CCOC(=O)c1ccc(NC(=S)NC(=O)c2ccc(NC(=O)C(C)C)cc2OC)cc1	23% (inactive)
CCCSc1nnc(-c2c(C)nc3sccn23)o1	83.5% (inactive)
Cc1ccc(N=Nc2c(N)nn3c(-c4cc5ccccc5oc4=O)ccnc23)cc1	27% (inactive)
O=C(N/N=C/c1ccc(Cl)o1)c1[nH]c2ccc(Br)cc2c1-c1ccccc1	-79% (active)

system: T-47D breast; test: as above; conditions: 10 µM unless noted

SMILES	growth
Cc1ccc(C(=O)Nc2ccc(-n3ccnc3)c(C(F)(F)F)c2)cc1C#Cc1cnc2cccnn12	-13.3% (active)
N/C(=N\c1nc2ccccc2s1)NC(=O)Nc1ccccc1F	31.1% (inactive)
Cc1nc2sccn2c1-c1nnc(SCC(C)C)o1	59.4% (inactive)
O=[N+]([O-])c1cccc(-c2nnc3c(/C=C/c4ccc(F)cc4)nc4ccccc4n23)c1	74.3% (inactive)
C=CC(=O)N1CCN(c2ccc3nc4c(nc3c2C(F)(F)F)C(=O)c2ncccc2C4=O)CC1	-4.37% (active)
CN1CCN(CCS(=O)(=O)Nc2cc(-c3ccc4ncnc(Nc5ccc(F)c(Cl)c5)c4c3)cnc2Cl)CC1	-6.97% (active)
COc1ccc(N=Nc2c(N)nn3c(-c4ccc(F)cc4)ccnc23)cc1	61.1% (inactive)
O=C(N/N=C/c1c[nH]c2ccccc12)Nc1ccc(F)c(Cl)c1	34% (inactive)
N#CCc1nnc(NC(=O)c2ccc(-n3c(=O)[nH]c4ccccc4c3=O)cc2)s1	100% (inactive)
CCOc1ccc(-c2cc(-c3cc(C(C)C)c(O)cc3C)nn2-c2ccc(S(N)(=O)=O)cc2)cc1	18.4% (inactive)
CN1CCN(c2ccc3c4c(cccc24)C(=O)N(c2cccc(-c4nn(-c5ccccc5)cc4-c4nc5ccccc5s4)c2)C3=O)CC1	109% (inactive)
O=C(Cn1c(-c2ccccc2)nc2ccccc21)N=Nc1c(O)[nH]c2ccc(Cl)cc12	-29.8% (active)
CCc1ccc(SC2c3cc(OC)ccc3Oc3nc(N)c(C#N)c(N)c32)cc1 (stereo unspecified)	-52% (active)
CN(C)C(=O)c1cc(-c2ccc3ncnc(N4CCc5cc(F)c(Cl)cc54)c3c2)cnc1N	-59.1% (active)
CN1C(=O)C2(C(C#N)=C(c3ccc(Cl)cc3)Nc3c2c(-c2ccccc2)nn3-c2ccccc2)c2ccccc21 (stereo unspecified)	84.6% (inactive)
Cc1ccc2c(c1)/C(=C/C(=O)c1cc3ccccc3oc1=O)C(=O)N2	72.8% (inactive)
N#CC1=C(c2cccs2)Nc2c(c(-c3ccccc3)nn2-c2ccccc2)C12C(=O)Nc1ccc(Cl)cc12 (stereo unspecified)	11% (inactive)
O=C(NC(=S)N1CCN(c2ncnc3c2cnn3-c2ccccc2)CC1)c1ccc(Br)cc1	73.1% (inactive)
Nc1nnc(-c2cncc(Br)c2)c(-c2c[nH]c3ccc(Cl)cc23)n1	34.4% (inactive)

SMILES	growth
COc1ccc(C2=NN(C(=O)[C@H]3[C@@H](c4ccco4)c4sc(=O)[nH]c4S[C@@H]3C)C(c3ccc4ccccc4c3)C2)cc1 (stereo partly specified)	9.22% (active)
CCOc1ccc2[nH]c(=O)c(C(c3nnnn3CC3CCCO3)N3CCN(Cc4ccccc4)CC3)cc2c1 (stereo unspecified)	106% (inactive)
FC(F)(F)c1cc2c(Cl)ncnc2n1CCC1CCOCC1	66.6% (inactive)
COc1cc(/C=C/C(=O)c2cnn(-c3cc(=O)[nH]c4ccc(C)cc34)c2C)cc(OC)c1OC	1.32% (active)
O=C(N/N=C/c1c[nH]c2ccccc12)Nc1ccccc1Cl	44.9% (inactive)
Nc1nn2c(-c3cc4ccccc4oc3=O)ccnc2c1N=Nc1ccccc1	85.9% (inactive)
Cc1ccc(C(=O)Nc2cc(-c3ccncc3)cc(C(F)(F)F)c2)cc1C#Cc1cnc2cccnn12	81.6% (inactive)
COc1ccc(C(=O)/C=C/c2ccc3c(c2)OCCO3)cc1S(N)(=O)=O	53% (inactive)
FC(F)(F)c1cc2c(Cl)ncnc2n1CCN1CCCCC1	70.5% (inactive)
COc1ccc2[nH]cc(-c3cc4nc(-c5cn(C)c6ncccc56)cc(N)n4n3)c2c1	33.3% (inactive)
Nc1nc(-c2ccccc2)c(N=Nc2ccc(Cl)cc2Cl)s1	25.4% (inactive)
COc1ccc(NC(=O)Cn2c(/C=C/c3ccc([N+](=O)[O-])cc3)nc3ccccc3c2=O)cc1	56.1% (inactive)
C[C@@H]1[C@H]2C[C@@H](C[C@H]1NCc1nc3ccccc3n1C1CCCCCC1)C2(C)C	48% (inactive)
COc1ccc(NC(=O)Cn2c(/C=C/c3cccc(Br)c3)nc3ccccc3c2=O)cc1	-16.6% (active)
Cc1ccc(-c2cc(C(=O)N=Nc3c(O)[nH]c4ccc(F)cc34)c3ccccc3n2)cc1	39.9% (inactive)
CCOC(=O)c1ccc(NC(=S)NC(=O)c2ccc(NC(=O)C(C)C)cc2OC)cc1	-0.757% (active)
CCCSc1nnc(-c2c(C)nc3sccn23)o1	21.2% (inactive)
Cc1ccc(N=Nc2c(N)nn3c(-c4cc5ccccc5oc4=O)ccnc23)cc1	55.7% (inactive)
O=C(N/N=C/c1ccc(Cl)o1)c1[nH]c2ccc(Br)cc2c1-c1ccccc1	29.8% (inactive)
